Screens (PubChem BioAssay)
Most compounds without a hit are left out; they make up all but 1.2% or so of the library.
KAT2A inh = blocks human GCN5L2 histone acetyltransferase | AID 504327 | Q92830 | Potency, µM (top dose mostly 58.9 µM), most hits filed as inhibitors | GCN5L2 HAT assay, ThioGlo1 CoA-SH fluorescence | 0.21% of 390,000 active
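ThioGlo1-coupled HAT assay: 20nM GCN5L2, 70uM acetyl-CoA, 75uM H3(1-25) peptide, pH 7.5. Fluorescence read at 340/540nm at start and after 20 min at room temperature.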
RGS12 GoLoco inh = inhibitors of human Gai1-RGS12 GoLoco interaction (red fluorophore); AID 880; Gai1:RGS12 GoLoco peptide FP, rhodamine, 10 min; Potency, µM (doses to about 61.6 µM), usual class: inhibitors; 0.44% of 230,000 active; P63096; active means well fitted inhibition curve with a large enough effect, not every such curve was filed as active; inactive means no such curve, though single readings can be large or run the other way; further: nearly all actives have a fitted effect of over 30% in size
TRb-SRC2 inh = inhibitors of human thyroid hormone receptor beta-SRC2 interaction; P10828; TRbeta-SRC2 peptide binding, fluorescence polarization; receptor liganded with 1 µM T3; Potency, µM (series often up to 106 µM), most hits filed as inhibitors; 0.065% of 280,000 active; AID 1469; further: nearly all actives have a fitted effect of over 50% in size
Target sequence (P10828 whole entry, looked up): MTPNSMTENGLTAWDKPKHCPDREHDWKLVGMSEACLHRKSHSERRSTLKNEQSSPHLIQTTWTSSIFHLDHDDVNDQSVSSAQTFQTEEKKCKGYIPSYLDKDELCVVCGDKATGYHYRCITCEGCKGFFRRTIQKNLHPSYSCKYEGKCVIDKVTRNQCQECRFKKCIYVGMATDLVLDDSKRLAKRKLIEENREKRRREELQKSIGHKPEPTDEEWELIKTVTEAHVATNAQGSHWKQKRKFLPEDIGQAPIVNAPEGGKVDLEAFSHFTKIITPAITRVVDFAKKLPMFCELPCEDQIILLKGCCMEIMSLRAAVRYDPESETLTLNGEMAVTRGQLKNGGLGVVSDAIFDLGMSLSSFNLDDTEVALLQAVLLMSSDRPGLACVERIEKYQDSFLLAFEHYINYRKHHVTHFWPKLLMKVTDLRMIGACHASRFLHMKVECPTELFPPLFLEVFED
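TRb LBD 0.6 uM + Texas Red SRC2 peptide 20 nM, 1 uM T3, Tris buffer w/ 5% DMSO; compound pinned, 5 h RT; FP read ex 555/em 632; normalized to unbound and bound controls.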
TexasRed fluor = counter-screen for TRb-SRC2 inhibitors: fluorescence interference; TRb/SRC2 Texas Red total fluorescence interference; Potency, µM (series often up to 106 µM); 0.29% of 280,000 active; AID 1479; active means well fitted curve in either direction with a large enough effect; inconclusive means small, poorly fitted or top-dose-only effect
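Human TRβ ligand-binding domain (0.6 uM) and Texas Red SRC2 peptide (20 nM) in Tris buffer with 1 uM T3 and 5% DMSO were incubated with pinned compound for 5 hr at ambient temperature. Total fluorescence was computed as S + 2P (555/632 nm).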
VDR inh = inhibitors of human vitamin D receptor; Potency, µM, hits mostly inhibitors; AID 504847; VDR-SRC2-3 peptide fluorescence polarization, 2 h; 0.93% of 400,000 active
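Two reagent solutions held at 4 deg C in the dark were dispensed, compounds pinned at 23 nl, and the mixture incubated 2 h at room temperature. Read-out: fluorescence polarization of VDR–SRC2-3 peptide binding.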
Numbers stand for hits; [ ] = another dose, or the depositor's remark. Unless noted, the call rests on the fitted dose curve; in most records, active means well fitted curve in the direction sought with a large enough effect; inconclusive means small, poorly fitted or top-dose-only effect, or another doubt; inactive means no such curve, though single readings can be large; an effect the other way counts as inactive or inconclusive.

For COC(=O)CCCC(=O)O the results were RGS12 GoLoco inh inactive[14.2 µM].
`O=C(O)C/C(=C\c1ccccc1)C(=O)O` gave RGS12 GoLoco inh inactive[14.2 µM].
For CCOc1ccc(C(=S)NC2CCCCC2)cc1OCC the results were KAT2A inh inactive and VDR inh 39.8µM.
`Cc1ccc(S(=O)(=O)Nc2ccccc2C(=O)c2ccc(C)c(C)c2)cc1` gave RGS12 GoLoco inh inactive[14.2 µM].
NC(=O)c1ccc(-n2nnnc2SCC(=O)c2ccc(O)c(O)c2)cc1 was read as KAT2A inh inactive, RGS12 GoLoco inh inactive, TRb-SRC2 inh inconclusive, TexasRed fluor 50µM[quencher] and VDR inh inactive.
O=C(O)c1ccccc1Nc1cccc(OCc2ccc3ccccc3n2)c1 was read as KAT2A inh 28µM, RGS12 GoLoco inh inactive, TRb-SRC2 inh inactive, TexasRed fluor inactive and VDR inh inactive.
COCCN(CCOC)C(=O)c1cc2c(=O)n3ccccc3nc2s1 was read as KAT2A inh 17.8µM, RGS12 GoLoco inh inactive, TRb-SRC2 inh inactive, TexasRed fluor inactive and VDR inh inactive.
For Cc1ccc(S(=O)(=O)Nc2ccc(Br)cc2C(NCC(=O)O)c2ccccc2)cc1 (configuration not stated) the results were KAT2A inh inactive, RGS12 GoLoco inh inactive, TRb-SRC2 inh inactive, TexasRed fluor inactive and VDR inh inactive.
For COc1ccc(CN[C@H](C)C(=O)O)cc1 the results were RGS12 GoLoco inh inactive[14.2 µM].
For CC(=O)OC1CC[C@]2(C)C(CC(OC(C)=O)[C@@]3(C)C4=CC(=O)OC(c5ccoc5)[C@]4(C)CCC23)C1(C)C (some centres not stated) the results were KAT2A inh inactive, RGS12 GoLoco inh inactive, TRb-SRC2 inh inactive, TexasRed fluor inactive and VDR inh 25µM.
CN(Cc1ccco1)c1ncncc1-c1cccnc1 was read as KAT2A inh inactive, RGS12 GoLoco inh inactive and VDR inh 45µM.
For COC1=CC(=O)C(C2CC(=O)c3c(O)cc(O)cc3O2)=CC1=O (configuration not stated) the results were VDR inh 79.4µM.
COc1ccccc1-c1cc(C(F)(F)F)nc(S(=O)(=O)CCCC(=O)N2CCCCC2C)n1 (configuration not stated) was read as KAT2A inh inactive, RGS12 GoLoco inh inactive, TRb-SRC2 inh inactive, TexasRed fluor inactive and VDR inh 31.6µM.
Screening Cc1cccc(NC2=NC(C)(C)N=C(N)N2)c1C returned KAT2A inh inactive, RGS12 GoLoco inh inactive, TRb-SRC2 inh inactive, TexasRed fluor inactive and VDR inh 25.1µM.
CCCCCCCCCCCCCCCCC(C(=O)O)C(O)(CC(=O)O)C(=O)O (configuration not stated) was read as KAT2A inh 1.1µM and VDR inh 10µM.
`O=C(CCS(=O)(=O)c1nc(-c2cccs2)cc(C(F)(F)F)n1)Nc1ccc(OC(F)(F)F)cc1` gave KAT2A inh inactive, TRb-SRC2 inh inactive, TexasRed fluor inactive and VDR inh 14µM.
For Cc1ccc(S(=O)(=O)Cc2nc(-c3ccc(C(=O)NCc4ccccc4F)cc3)oc2C)cc1 the results were KAT2A inh 25.1µM, TRb-SRC2 inh inconclusive, TexasRed fluor inactive and VDR inh inactive.
`COc1cc(OC)c(C=CC(=O)c2ccccc2O)c(OC)c1` gave VDR inh inactive.
For COc1ccc2c(c1)c1nnc(SC)nc1n2Cc1ccccc1 the results were VDR inh inactive.
For OCc1ccccc1SSc1ccccc1CO the results were VDR inh 8.91µM.
Screening COc1ccc(-c2nc3c(c4c2C[C@H](c2ccccc2)OC4)CN(C(=O)Cc2cccs2)CC3)c(C)c1 returned RGS12 GoLoco inh inactive[14.2 µM], TRb-SRC2 inh inactive[11.2 µM] and TexasRed fluor inactive[11.2 µM].
Cc1cccc(NC(=O)CN2C(=O)CCc3ccccc32)c1C was read as KAT2A inh inactive, TRb-SRC2 inh inactive, TexasRed fluor 11µM[quencher] and VDR inh inactive.
